Test results reported in PubChem BioAssay AID818 (SRMLSC, 2007).
The campaign covered roughly 140,000 compounds. About 2,100 (1.5%) were called active. The list comes from a sample in which actives are over-represented; it also holds similar structures and randomly drawn compounds. Unmarked numbers belong to inactive results.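 How the source made its calls: active means viability at or under a set limit, the compound median less 4 SD (cut at about 6% in these data); inactive means the rest.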

test: primary screen for growth suppressors in beta-catenin knockout HCT116 cells (colon tumor, human) (AID 818); settings: CellTiter-Glo, 60 h, at 10 µM, stronger effect = lower value;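 further: 0% = Hyamine 1622 control at 20 µM and 100% = untreated cell control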

Structure (SMILES) | viability
CC(C)OCCCNc1ncnc2c1[nH]c1ccc(F)cc12 | 9.7%
Cc1ccccc1C(CC(=O)c1cccs1)C(C#N)C#N (centres undefined) | 2.37% (active)
CCCCc1nc(NCCN)c(C#N)c2c1CSC(C)(C)C2 | 1.71% (active)
NS(=O)(=O)c1cc(C(=O)NCCOc2ccccc2)c(Cl)cc1Cl | 78.4%
COc1ccccc1OCc1ccc(C(=O)N2CCN(C)CC2)o1 | 101%
COc1ccc(NC(=S)N2CCCC(CO)C2)c(OC)c1 (centres undefined) | 100%
COc1ccc(C/C(C)=N/NC(=O)c2ccncc2)cc1 | 91.1%
CCCCC(C(=O)OCC(=O)c1ccc(OC)cc1)N1C(=O)c2ccccc2C1=O (centres undefined) | 103%
O=C(/C=C/Sc1ncn[nH]1)c1ccc(Cl)cc1 | 4.54% (active)
O=C(/C=C/c1ccc(Cl)cc1Cl)NCc1ccco1 | 102%
C=CCOc1c(Br)cc(/C=N\n2nnnc2N)cc1OC | 85.3%
Cc1coc2c(O)cc3c(c12)OC1(N2CCCCC2)C(=O)NCCCC31 (centres undefined) | 2.34% (active)
CC(=O)CCC(=O)c1ccc2ccccc2c1 | 99.5%
CN1CCN(C(=O)/C(=C\c2cccs2)NC(=O)c2cccs2)CC1 | 90.3%
COc1cccc(/C=N\NC(=O)C2=NNC(=O)C2C)c1O (centres undefined) | 45.9%
CCCCC(=O)NCc1ccc(F)cc1 | 93.4%
Oc1ccc(Cl)cc1/C=N/c1nc2ccccc2[nH]1 | 89.3%
CC(=O)Nc1cccc(/C(C)=N/NC(=O)c2c(-c3ccccc3Cl)noc2C)c1 | 54.6%
O=C(Cn1nnc(-c2ccccc2)n1)N/N=C/c1ccc(-c2ccc(Cl)cc2)o1 | 80.7%
CC1=C(C)CC(C(=O)NNC(=O)c2csc3c2CCC(C(C)(C)C)C3)C(C(=O)O)C1 (centres undefined) | 95.9%
CCOc1ccc(C(=O)Nc2nccs2)cc1[N+](=O)[O-] | 94%
COc1cc(NS(=O)(=O)c2ccccc2)ccc1-n1nc(C)cc1C | 101%

Structure (SMILES) | viability
COc1ccc(OC)c(C2C3=C(N=c4s/c(=C\c5cccc(O)c5)c(=O)n42)c2ccccc2CC3)c1 (centres undefined) | 3.2% (active)
C=C1c2cc(CC)ccc2NC(=O)N1c1ccc(C)cc1 | 98.3%
O=C(CN1CCN(c2ccc(O)cc2)CC1)NC1CCCc2ccccc21 (centres undefined) | 74%
NNc1nc2c(Cl)cccc2s1 | 83.6%
O=C(NCCOCc1ccc(Cl)cc1)c1ncn[nH]1 | 93%
COc1cccc2cc(C(=O)N(C)C)c(=O)oc12 | 1.59% (active)
Cc1csc(NC(=S)Nc2cccc(Cl)c2)n1 | 26.5%
C=CCn1c(SCC(N)=O)nnc1-c1cc2c(s1)CCC(CC)C2 (centres undefined) | 91.1%
Cc1ccc(C)c(NC(CC(=O)c2ccccc2)C(=O)OCC(=O)c2cccs2)c1 (centres undefined) | 86.5%
CCOc1ccc(NC(=O)CCC(=O)N/N=C/c2ccc([N+](=O)[O-])s2)cc1 | 5.45% (active)
COc1ccc(NS(=O)(=O)c2ccc(NC(=S)NC(=O)/C=C/c3ccc(C)cc3)cc2)nn1 | 84.3%
CCCn1c(=O)c2c(C(F)(F)F)cc(-c3cccs3)nc2n(CCC)c1=O | 90%
CC1=CC(C)(C)Nc2ccc(OC(=O)C(Cc3ccccc3)N3C(=O)C4CCCCC4C3=O)cc21 (centres undefined) | 44.7%
CCOC(=O)C1=C(C)NC(=S)NC1c1cccs1 (centres undefined) | 84.5%
Oc1c(Br)cccc1/C=N/Nc1c(F)c(F)c(F)c(F)c1F | 51%
N#Cc1c(N)n(CCOC(=O)c2ccc(Cl)cc2)c2nc3ccccc3nc12 | 84.2%
O=C1CCCC2=C1C(c1ccccc1)n1c(s/c(=C/c3cccc(F)c3)c1=O)=N2 (centres undefined) | 83.9%
COc1ccc(Cl)cc1-n1c(C)cc(C(=O)OCC(=O)N2CC(=O)Nc3ccccc32)c1C | 69.3%
COc1cc2c(cc1O)[C@H](Cc1ccc(Oc3cc(C[C@@H]4NCCc5cc(OC)c(O)cc54)ccc3O)cc1)NCC2 | 55%
CCOc1cc(/C=N/NC(=O)OC)ccc1OCCSc1ccc(Cl)cc1 | 93.9%
O=C(Nc1c2c(nc3ccccc13)CCCC2)c1ccccc1Br | 83.6%
CCN(CC)S(=O)(=O)c1cccc(C(=O)Nc2ccccc2)c1 | 80.8%
